We go through 13 compounds from PubChem BioAssay.

Assay [1] deals with TRPC4 beta (transient receptor potential cation channel C4), mouse. In words: TRPC4 cation channel opening, retest – cell-based, Fluo4 calcium, HEK293 TRPC4beta/mu-opioid, duplicates, 10 µM, confirmation (AID 2426;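 active = fluorescence ratio normalized to control raised more than 50% in primary screen plus both repeat runs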;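 for activation: percent rise of integrated ratio over buffer wells lacking compound which define 0%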). Particulars: Fluo4 calcium fluorescence, at 10 µM; hits give high values.
Assay [2] deals with transient receptor potential cation channel C4 beta (TRPC4), mouse. Briefly: TRPC4 cation channel opening, second retest – cell-based, second round, Fluo4, HEK293 TRPC4beta/mu-opioid, 1 µM, confirmation (AID 2461;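 active = primary screen active and over 50% activation in each of two duplicate runs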;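 for activation: 0% = wells without test compound as baseline of integrated fluorescence ratio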). The following applies: Fluo4 calcium fluorescence, at 1 µM; hits give high values.
Assay [3] has as its system TRPC4 (transient receptor potential cation channel C4 beta), mouse. In words: potentiation of DAMGO EC20 TRPC4 response – cell-based, second round, Fluo-4, HEK293 TRPC4beta/mu-opioid, 1 µM, confirmation (AID 2554;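 active = primary screen hit whose fluorescence ratio, in both repeats, exceeds the weak agonist control mean by 3 SD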). The following applies: DAMGO EC20, Fluo-4 calcium flux, at 1 µM; hits give high values. Background: Calcium flux is commonly read through the fluorescence of an indicator in the cells.

The subject of assay [4] is TRPC4 beta (transient receptor potential cation channel C4), mouse. Briefly: potentiation of DAMGO EC20 TRPC4 response – cell-based, Fluo-4, HEK293 TRPC4beta/mu-opioid, confirmation (AID 2555;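 active = primary screen hit whose calcium fluorescence ratio, in both repeats, exceeds the weak agonist control mean by 3 SD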). The following applies: DAMGO EC20, Fluo-4 calcium flux, at 10 µM; hits give high values.
Assay [5] has as its target Short transient receptor potential channel 4 (Mus musculus) (UniProt Q9QUQ5). Briefly: blockers of DAMGO-evoked TRPC4 calcium flux – cell-based, Fluo4, HEK293 TRPC4beta/mu-opioid, confirmation (AID 2636;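 active = calcium signal cut by more than 3 SD below the full-agonist control yet still positive, in both repeats and the earlier primary screen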). The following applies: at 10 µM; hits give high values.
The target is the same in assay [6]. Briefly: blockers of DAMGO-evoked TRPC4 calcium flux – cell-based, second round, Fluo4, HEK293 TRPC4beta/mu-opioid, 1 µM, confirmation (AID 2637;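 active = calcium signal ratio cut to more than 3 SD under the fully stimulated control mean yet still positive, in both repeats and the primary screen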). Particulars: at 1 µM; hits give high values.
Assay [7] has the same target. In words: calcium entry via TRPC4 opening agents – cell-based, HEK293 TRPC4/mu-opioid, Fluo-4 calcium, dose response (AID 434937;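 active = primary screen activator hit with a dose response curve and TRPC4 channel activation at any tested dose; inactive = no activation, no dose response, or not a primary hit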).
For assay [8] the target is unchanged. In words: potentiation of DAMGO-evoked TRPC4 calcium signal – cell-based, HEK293 TRPC4/mu-opioid, Fluo-4 calcium, EC20 DAMGO, dose response (AID 434941;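 active = earlier screen potentiator hit that boosts the TRPC4 ion channel at some dose, with a dose response; inactive = no potentiation, no dose response, or not a prior hit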;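 note: calcium entry triggered by an EC20 dose of DAMGO at the co-expressed mu-opioid receptor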).
Assay [9] addresses Short transient receptor potential channel 6 (Mus musculus) (UniProt Q61143). In words: TRPC6 blockade by TRPC4 inhibitor hits – cell-based, HEK293, membrane potential dye, duplicate, selectivity assay for TRPC4 inhibitor project, confirmation (AID 434948;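 active = active in primary screen and both duplicates, each dropping signal beyond three positive-control SD with fluorescence still positive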). Particulars: HEK293 TRPC6, membrane potential dye fluorescence, at 10 µM; inhibition: hits give high values, stimulated with maximal-effect acetylcholine unless noted; outcome: stimulated with maximal-effect acetylcholine unless noted.

The target is the same in assay [10]. Briefly: TRPC6 opening by TRPC4 activator hits – cell-based, HEK293, membrane potential dye, duplicate, selectivity assay for TRPC4 activator project, confirmation (AID 434950;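 active = membrane potential signal rise above negative control mean plus 3 SD in both duplicates, also active in the earlier TRPC4 screen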;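 for activation: 0% = buffer only wells and 100% = acetylcholine maximal-effect wells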). Particulars: HEK293 TRPC6, membrane potential fluorescence, at 10 µM; activation: hits give high values; outcome: activation.
For assay [11] the target is unchanged. In words: positive modulators of mouse TRPC6 channel – HEK293 cells, membrane potential dye, duplicate, selectivity assay for TRPC4 potentiator project, confirmation (AID 434952;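 active = compound raising the membrane signal above positive-control mean plus 3 SD in both repeats, and a primary screen hit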). Particulars: HEK293 TRPC6, membrane potential dye fluorescence, at 10 µM; maximal acetylcholine added after compound unless noted.
Assay [12] concerns the target Short transient receptor potential channel 4 (Mus musculus) (UniProt Q9QUQ5). Briefly: calcium flux activators in TRPC4/5HT1a cells, counter-screen for TRPC4 activator project, cell-based, second counter screen, HEK293 TRPC4/5HT1a, Fluo-4 (AID 434977;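 active = calcium signal rise above buffer-control mean plus 5 SD in both duplicates, and also a hit in the primary screen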;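 for activation: plate controls were assay buffer for no effect and maximal serotonin response for full effect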). Particulars: Fluo-4 calcium flux, at 10 µM; hits give high values.
Assay [13] is described as follows: serotonin-gated TRPC4 signal block – cell-based, second counter screen, HEK293 TRPC4/5HT1a, Fluo-4, counter-screen for TRPC4 inhibitor project, confirmation (AID 434978;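 active = primary screen active whose calcium signal fell more than 3 SD beyond the full-serotonin control mean in both duplicate plates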;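 for outcome: serotonin given first at submaximal then at maximal dose after compound preincubation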). Particulars: Fluo-4 calcium flux, at 10 µM; inhibition: hits give high values, serotonin added to trigger calcium flux unless noted; outcome: serotonin added to trigger calcium flux unless noted. (The purpose of a counterscreen is to sort out artefacts and off-target activity.)

The subject of assay [14] is TRPC4 (mouse), co-expressed with 5HT1a in HEK293. Briefly: enhancement of serotonin-evoked TRPC4 response – cell-based, second counter screen, HEK293 TRPC4/5HT1a, Fluo-4, counter-screen for TRPC4 potentiator project, confirmation (AID 434979;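 active = signal rise over 3 SD above mean of control wells given weak agonist, in both repeats and first screen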). The following applies: Fluo-4 calcium flux, at 10 µM; outcome: serotonin added at its EC20 dose unless noted; potentiation: hits give high values, serotonin added at its EC20 dose unless noted.

Assay [15] is described as follows: nonspecific calcium rise without TRPC4 – cell-based, HEK293 mu-opioid receptor line, counter-screen for TRPC4 activator project, confirmation (AID 449723).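 Note: counter screen cells carry the mu-opioid receptor alone and lack TRPC4.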 Particulars: HEK293 mu-opioid cells, Fluo-4 calcium fluorescence, at 10 µM; hits give high values.
Assay [16] is described as follows: nonspecific potentiation of DAMGO calcium response – cell-based, HEK293 mu-opioid receptor line, counter-screen for TRPC4 allosteric potentiator project, confirmation (AID 449724;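 active = calcium signal rise more than 3 SD above the low-dose agonist control mean, in both duplicate plates and the primary screen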;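 note: HEK293 cells carrying mu-opioid receptor only with no TRPC4 channel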). Particulars: HEK293 mu-opioid receptor cells, Fluo-4 calcium flux, at 10 µM; compound added before EC20 DAMGO stimulus unless noted.
For assay [17], the target named is Short transient receptor potential channel 4 (Mus musculus) (UniProt Q9QUQ5). Briefly: block of DAMGO-driven TRPC4 calcium entry – cell-based, HEK293 TRPC4/mu-opioid, Fluo-4 calcium, dose response (AID 434942;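 active = primary screen inhibitor hit that blocks the TRPC4 channel at some tested dose, yielding a dose curve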).
Chain of Short transient receptor potential channel 4 (Mus musculus) (Q9QUQ5 whole entry, looked up): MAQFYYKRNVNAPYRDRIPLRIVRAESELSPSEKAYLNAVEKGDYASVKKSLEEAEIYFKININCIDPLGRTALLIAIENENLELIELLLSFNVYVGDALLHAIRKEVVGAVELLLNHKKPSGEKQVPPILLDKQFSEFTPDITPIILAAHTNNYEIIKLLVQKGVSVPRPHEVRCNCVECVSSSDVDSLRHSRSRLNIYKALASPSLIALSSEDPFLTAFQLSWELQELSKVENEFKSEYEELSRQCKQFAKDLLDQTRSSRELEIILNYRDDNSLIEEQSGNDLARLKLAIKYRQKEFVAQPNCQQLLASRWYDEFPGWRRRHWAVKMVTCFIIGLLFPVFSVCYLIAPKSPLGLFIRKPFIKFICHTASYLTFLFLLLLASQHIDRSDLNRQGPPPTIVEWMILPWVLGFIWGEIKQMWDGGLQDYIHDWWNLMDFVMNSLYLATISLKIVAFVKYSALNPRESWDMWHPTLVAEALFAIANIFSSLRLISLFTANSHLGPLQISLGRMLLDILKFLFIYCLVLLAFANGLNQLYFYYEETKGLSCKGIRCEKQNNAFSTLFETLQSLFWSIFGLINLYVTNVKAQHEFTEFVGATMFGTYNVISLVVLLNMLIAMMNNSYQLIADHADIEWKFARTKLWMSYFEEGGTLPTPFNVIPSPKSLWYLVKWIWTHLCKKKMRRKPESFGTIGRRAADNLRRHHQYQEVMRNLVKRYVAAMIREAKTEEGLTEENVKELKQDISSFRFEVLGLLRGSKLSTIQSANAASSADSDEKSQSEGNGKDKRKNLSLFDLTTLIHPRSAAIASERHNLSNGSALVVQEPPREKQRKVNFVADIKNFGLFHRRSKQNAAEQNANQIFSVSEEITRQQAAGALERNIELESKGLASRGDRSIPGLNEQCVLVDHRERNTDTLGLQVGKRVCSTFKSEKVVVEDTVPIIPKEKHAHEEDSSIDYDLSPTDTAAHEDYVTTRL

For some of these results: Potency and affinity values are given separately. Calls of active or inactive are those of the source.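 Rule for the calls, unless noted: active = hit in primary screen, with calcium signal over 5 SD above buffer well mean in both duplicates; inactive = the rest.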

Chain of Short transient receptor potential channel 6 (Mus musculus) (Q61143 whole entry, looked up): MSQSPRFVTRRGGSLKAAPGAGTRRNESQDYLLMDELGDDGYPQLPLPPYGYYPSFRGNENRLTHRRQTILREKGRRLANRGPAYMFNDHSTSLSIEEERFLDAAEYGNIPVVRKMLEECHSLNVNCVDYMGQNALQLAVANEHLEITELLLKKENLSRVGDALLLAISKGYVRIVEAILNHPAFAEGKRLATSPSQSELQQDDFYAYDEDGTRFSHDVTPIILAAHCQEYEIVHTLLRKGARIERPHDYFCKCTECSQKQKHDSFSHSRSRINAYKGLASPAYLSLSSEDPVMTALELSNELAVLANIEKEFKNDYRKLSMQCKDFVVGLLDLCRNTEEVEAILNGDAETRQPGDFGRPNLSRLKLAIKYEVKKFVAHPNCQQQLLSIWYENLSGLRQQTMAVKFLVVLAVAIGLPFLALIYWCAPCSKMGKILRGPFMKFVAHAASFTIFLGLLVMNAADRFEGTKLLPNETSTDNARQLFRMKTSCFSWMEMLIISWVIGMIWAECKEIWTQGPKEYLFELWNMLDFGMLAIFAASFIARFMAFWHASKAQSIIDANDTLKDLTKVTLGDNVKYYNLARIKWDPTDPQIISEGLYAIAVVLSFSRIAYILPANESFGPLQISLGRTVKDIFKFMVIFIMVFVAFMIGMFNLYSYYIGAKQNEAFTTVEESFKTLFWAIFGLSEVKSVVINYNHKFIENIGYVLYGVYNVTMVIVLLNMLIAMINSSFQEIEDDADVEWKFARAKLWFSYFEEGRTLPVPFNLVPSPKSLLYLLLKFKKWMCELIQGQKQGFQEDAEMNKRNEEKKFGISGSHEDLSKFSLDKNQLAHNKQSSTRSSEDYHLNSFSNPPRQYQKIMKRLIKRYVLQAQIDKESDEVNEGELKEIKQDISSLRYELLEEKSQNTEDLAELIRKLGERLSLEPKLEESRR

The inhibition is the change of the read-out against control, counted positive when it falls. With `COc1ccc(O)c(CN2CCCC(C(=O)c3sccc3C)C2)c1` (stereo not drawn), the outcome in [1], in assay [2], in [3], in assay [4], in assay [6] and in [7] was inactive. For the same compound, the result in assay [8], in assay [9], in assay [10], in assay [11], in assay [12] and in [14] was inactive. The result in assay [15] and in assay [16] was inactive. The inhibition in [5] is 92% (active); in assay [13] it was 29.4% (active).
Regarding `CCN1CCN(Cc2cc(Br)ccc2O)CC1`, the result in assay [1], in assay [2], in assay [5], in assay [6], in [7] and in [17] was inactive. Moreover, the compound was called inactive in assay [9], in assay [10], in [11], in assay [12], in [13] and in assay [15]. Further, the outcome in [16] was inactive. Further, the potentiation in assay [3] is 19% (active); in assay [4], 22% (active); in assay [14], 16.8% (active).
In the case of `Cc1cc(-c2ccccc2)cc(C)[n+]1Cc1ccccc1`, the activation in assay [1] was 142% (active). For the same compound, the outcome in assay [2], in assay [3], in [4], in assay [5], in [6] and in assay [8] was inactive. Also, the outcome in [17], in assay [9], in assay [10], in [11], in [12] and in [13] was inactive. In addition, the result in assay [14], in assay [15] and in assay [16] was inactive.
With `c1ccc2sc(C3CCCNC3)nc2c1` (stereo not drawn), the activation was 170% (active) in assay [1], 115% (active) in [2], 44% (active) in assay [10] and 95.3% (active) in assay [12]. Also, the result in assay [3], in assay [4], in assay [5], in [6], in assay [8] and in assay [17] was inactive. In addition, the outcome in assay [9], in [11], in assay [13], in assay [14], in assay [15] and in assay [16] was inactive.
In the case of `COc1ccc(CCNCc2ccc(SC)cc2)cc1`, the activation in assay [1] was 122% (active); in assay [10], 65.5% (active); in assay [12], 21.7% (active). The result in assay [2], in [3], in assay [4], in assay [5], in assay [6] and in assay [8] was inactive. The outcome in assay [17] and in assay [15] was inactive. The outcome in assay [9], in assay [11], in assay [13], in assay [14] and in assay [16] was “inactive [setting not given]” throughout.
Consider `CCC(=O)OC1(c2cccc(C)c2)CC(C)N(C)CC1C` (stereo not drawn), for which the activation in [1] is 79% (active); in [10], 74.5% (active). Besides, the result in [2], in assay [3], in [4], in [5], in assay [6] and in [8] was inactive. Moreover, the result in assay [17], in [12] and in assay [15] was inactive. Besides, the outcome in assay [9], in assay [11], in assay [13], in [14] and in [16] was “inactive [setting not given]” throughout.
For `COc1ccc(CNCCc2c[nH]c3ccccc23)c(OC)c1C`, the values for the activation in assay [1], in [10] and in [12] were 151% (active), 63.5% (active) and 13.6% (active), respectively. Further, the outcome in assay [2], in assay [3], in assay [4], in [5], in assay [6] and in assay [8] was inactive. The outcome in assay [17], in [9], in assay [11], in assay [13], in [14] and in [15] was inactive. Besides, the result in [16] was inactive.
For `CCC1(C)CC(CCNCc2ccc(N(C)C)cc2)(c2ccc(F)cc2)CCO1` (stereo not drawn), the activation in assay [1] is 184% (active). Further, the result in [2], in [3], in [4], in [5], in assay [6] and in assay [8] was inactive. Besides, the outcome in assay [17], in assay [9], in [10], in assay [11], in assay [12] and in assay [13] was inactive. Moreover, the result in assay [14], in assay [15] and in [16] was inactive.
Take `O=C(c1ccc2c3c(cccc13)CC2)C1CCCN(CC2CC2)C1` (stereo not drawn): the activation is 164% (active) in assay [1], 79% (active) in assay [2], 75.5% (active) in assay [10] and 61.9% (active) in [12]. For the same compound, the outcome in assay [3], in assay [4], in assay [5], in assay [6], in [8] and in assay [17] was inactive. In addition, the result in [9], in assay [11], in [13], in [14], in assay [15] and in assay [16] was inactive.
For `N=c1c[n+](CC23CC4CC(CC(C4)C2)C3)[n-]o1`, the activation in assay [1] was 294% (active); in assay [2] it was 114% (active); in assay [10], 38% (active). Further, the result in assay [3], in assay [4], in [5], in assay [6], in assay [8] and in assay [17] was inactive. The outcome in [9], in assay [11], in assay [12], in assay [13], in [14] and in [15] was inactive. Besides, the outcome in assay [16] was inactive.
`CCOc1cc(CNCCc2c[nH]c3ccccc23)cc(Cl)c1OC`: the results for the activation in [1] and in assay [12] were 129% (active) and 65.6% (active), respectively. The result in [2], in assay [3], in [4], in assay [5], in [6] and in assay [8] was inactive. Besides, the outcome in assay [17], in assay [9], in assay [10], in assay [11], in [13] and in assay [14] was inactive. Further, the outcome in assay [15] and in assay [16] was inactive.
`O=[N+]([O-])c1ccc(N2CCCNCC2)c2ncccc12`: the activation in assay [1] is 133% (active); in [2] it was 139% (active); in assay [12] it was 55.8% (active). Besides, the result in assay [3], in [4], in [5], in [6], in [8] and in assay [17] was inactive. Also, the compound was called inactive in assay [9], in assay [10], in assay [11], in assay [13], in assay [14] and in assay [15]. In addition, in assay [16], the outcome was inactive.
Consider `O=[N+]([O-])c1ccc(N2CCNCC2)c2ncccc12`, for which the activation is 69% (active) in assay [1], 64% (active) in [2] and 38% (active) in [12]. Besides, the results for the potentiation in assay [3], in assay [4] and in assay [14] were 19% (active), 23% (active) and 11% (active), respectively. Further, the outcome in assay [5], in assay [6], in assay [8], in assay [17], in assay [9] and in [10] was inactive. The outcome in [11], in assay [13], in [15] and in assay [16] was inactive.
